# Hits are enriched below; roughly 21% of the tested compounds scored in any of these assays.
# RORg inh: inhibitors of mouse ROR gamma transcriptional activity | P51450 | Drosophila S2 Gal4-RORgamma UAS-luciferase reporter, 20 h | Potency, µM (highest dose often 53.6 µM), without a hit: at the top dose activity change, negative = inhibition, hits mostly inhibitors | 310,000 compounds, 5.4% hits; further: potency means the concentration at half of the fitted maximal effect; nearly all actives have a fitted effect of over 60% in size
# Target sequence (P51450 whole entry, looked up, the tested form may be a part): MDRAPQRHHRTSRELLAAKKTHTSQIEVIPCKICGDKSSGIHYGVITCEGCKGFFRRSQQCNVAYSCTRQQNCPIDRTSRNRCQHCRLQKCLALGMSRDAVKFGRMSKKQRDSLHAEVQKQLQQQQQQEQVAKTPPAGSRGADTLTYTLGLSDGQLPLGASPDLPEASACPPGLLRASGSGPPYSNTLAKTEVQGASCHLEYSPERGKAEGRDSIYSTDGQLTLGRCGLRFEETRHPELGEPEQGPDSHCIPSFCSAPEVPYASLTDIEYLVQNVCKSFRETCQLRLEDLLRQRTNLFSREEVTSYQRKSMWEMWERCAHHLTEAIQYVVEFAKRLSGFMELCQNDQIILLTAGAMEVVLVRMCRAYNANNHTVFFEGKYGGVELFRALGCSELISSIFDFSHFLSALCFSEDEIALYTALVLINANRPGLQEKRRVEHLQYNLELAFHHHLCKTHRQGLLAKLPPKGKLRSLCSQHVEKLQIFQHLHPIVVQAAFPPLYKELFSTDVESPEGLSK
#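 Drosophila Schneider cells stably carrying a metallothionein-driven Gal4 DBD–ROR gamma fusion and a UAS-Photinus luciferase reporter were exposed to compound for 1 hr, then induced with copper sulfate (700 uM final) for 20 hr at ambient temperature before luminescence reading.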
# TDP1 cell noCPT: qHTS for Inhibitors of human tyrosyl-DNA phosphodiesterase 1 (TDP1): qHTS in cells in absence of CPT; AID 686978, 2013; DT40 Tdp1-/- hTDP1 cells, no CPT, ATP luminescence, 48 h; Potency, µM (titrated, usually from 46.2 µM), inactives show at the top dose activity change, negative = growth inhibition, hits mostly inhibitors; 420,000 compounds, 15% hits; further: potency means the concentration at half of the fitted maximal effect; nearly all actives have a fitted effect of over 55% in size
#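 A cellular qHTS used chicken DT40 cells lacking endogenous Tdp1 but carrying stably transfected human TDP1. Compounds were applied without camptothecin, and cell growth kinetics were judged by ATP-dependent luminescence after ≥48 hr.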
# DT40 TDP1 CPT: growth inhibition of DT40 Tdp1-/-;hTDP1 cells with camptothecin (screen for TDP1 inhibitors); chicken DT40 Tdp1-/-;hTDP1 cells + 20 nM CPT, ATP luminescence, 48 h; Potency, µM (titrated, usually from 46.2 µM), for inactives: at the top dose activity change, negative = growth inhibition, most hits filed as inhibitors; 420,000 compounds, 12% hits; further: potency means the concentration at half of the fitted maximal effect; nearly all actives have a fitted effect of over 55% in size
#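 Chicken DT40 Tdp1-/- cells stably complemented with human TDP1 were seeded at 400 cells/well in medium containing 20 nM camptothecin, exposed to pin-transferred compounds, and grown at 37 °C for at least 48 hr. Viability was read as ATP luminescence.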
# ELG1 repair inh: inhibitors of ELG1-dependent DNA repair in HEK293T cells | 330,000 compounds, 2.3% hits | Potency, µM (series often up to 46.1 µM), for the others: at the highest dose activity change, negative = inhibition, usual class: inhibitors | HEK293T ELG1-luciferase reporter, luminescence, 16 h; DNA damage induced by 5-fluorouridine; further: potency means the concentration at half of the fitted maximal effect; nearly all actives have a fitted effect of over 55% in size
#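 Reporter activity after DNA damage by 5-fluorouridine is monitored. Compound-treated cells incubate 16 hr at 37 °C, then ONE-Glo is added for 30 min before luminescence reading.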
# VP16 counter: Gal4-VP16 reporter inhibition counter-screen | Drosophila S2 Gal4-VP16 UAS-luciferase, luminescence, 20 h | Potency, µM (series often up to 53.6 µM), inactives show top-dose activity, negative = inhibition, hits mostly inhibitors | 310,000 compounds, 3.5% hits | AID 2546;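 further: Gal4-VP16 expression switched on by copper sulfate through the metallothionein promoter; potency means the concentration at half of the fitted maximal effect; nearly all actives have a fitted effect of over 50% in size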
# IL-1B inflam inh: inhibitors of inflammasome signaling (IL-1 beta secretion). activity change, % at 57.5 µM. THP-1 LPS/ATP IL-1B secretion, AlphaLISA, 16 h; stronger effect = lower value. 360,000 compounds, 4.7% hits; in the data active means activity change below about -50%; inconclusive means mostly about -30% to -49%
#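 Secreted IL-1B measured by AlphaLISA bead assay after 16 h compound exposure of THP-1 cells; compounds (final up to 57.5 uM) added 1 h before LPS (250 ng/mL) and ATP (1.25 mM) stimulation; lower signal means less secretion.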
# The depositor's hits bear a star; u = inconclusive; x = no result shown; ! = not active in a repeat; [ ] = remark or other dose. Unless noted, the call rests on the fitted dose curve; in most records, active means well fitted curve in the direction sought with a large enough effect; inconclusive means small, poorly fitted or top-dose-only effect, or another doubt; inactive means no such curve, though single readings can be large; an effect the other way counts as inactive or inconclusive. On the % scale 0 is the no-effect control and ±100 the full control effect.
SMILES,RORg inh,TDP1 cell noCPT,DT40 TDP1 CPT,ELG1 repair inh,VP16 counter,IL-1B inflam inh
COc1ccc(C2CCc3cc(OC)c(OC)cc3C2NC=O)cc1OC (stereo unspecified),x,u,-15%,x,x,9
Brc1ccccc1-c1nnc(SCc2nc3ccccc3s2)o1,-15%,u,-2%,u,-8%,0
COC(=O)CSc1nnc(NC(=O)c2ccc3c(c2)OCO3)s1,6.3µM*,16%,21%,u,u,13
COc1ccc(OC2(C)CCN(Cc3ccccc3OC(F)F)C2)cc1 (stereo unspecified),x,u,u,x,x,18
CCOC(=O)c1c(C)oc2ccc(N(C(=O)c3ccncc3)S(=O)(=O)c3ccc(F)cc3C)cc12,x,23µM*,u,x,x,x
CCN(CC)C(=O)c1cc(S(=O)(=O)N2CCCCC2)c[nH]1,2%,u,u,11%,-1%,23
O=C(COc1ccccc1)Nc1ccc2nc(SCC(=O)N3CCOCC3)sc2c1,x,15µM*,18µM*,x,x,x
CC(NC(=O)OC(C)(C)C)C(=O)NC(CCC(=O)OCc1ccccc1)C(N)=O (stereo unspecified),14%,29µM*,-28%,-9%,5%,-8
CCOc1ccccc1N(CC(=O)NCC1CCCO1)C(=O)CCC(=O)Nc1ccccn1 (stereo unspecified),35µM*,0%,-4%,-2%,-18%,-1
C(=N\Nc1nc2ccccc2[nH]1)/c1cccc2nccnc12,1µM*,4.1µM*,2.9µM*,u,5.6µM*,x
CC(=O)Nc1nnc(-c2c(-c3ccccc3Cl)noc2C)o1,5µM*,-12%,15%,-27%,18µM*,x
O=C(/C=C\c1cn(-c2ccccc2)nc1-c1ccccc1)Nc1nccs1,u,u,15µM*,-5%,u,-9
COc1ccc(-n2nnnc2SCC(=O)Nc2c(C)n[nH]c2C)cc1,x,-13%,-1%,-13%,x,12
O[C@@H]1C[C@H](c2ccccc2)N(CC2CCCCC2)C[C@H]1n1cc(C2CC2)nn1,x,u,-4%,x,x,5
COc1ccc(/C=N/NC(=O)c2cc(C)oc2C)cc1OCc1ccccc1,10µM*,u,u,u,u,-24
COc1ccc(S(=O)(=O)N2CCC(C(=O)NCCC(=O)Nc3cccc(Cl)c3)CC2)cc1,1%,u,u,8%,-7%,u
CC1CCN(C(=O)CN2C(=O)C(C)(C)Oc3ccc(C(=O)NC(C)C)cc32)CC1,5%,-5%,9%,2%,-10%,33
O=C(CCl)Nc1ccccc1C(=O)NCc1ccccc1,-38%,u,23µM*,u,0%,-83*
CCOC(=O)c1cc(-c2cccc(O)c2)oc1C,x,u,u,x,x,24
CC(=O)N1CCN(C(c2ccccc2)c2nnnn2C(C)(C)C)CC1 (stereo unspecified),x,-14%,5%,x,x,60
Cc1cccc(-n2c(-c3ccco3)nc3nc4ccccc4nc32)c1,4%,x,x,10%,-4%,x
CCCCOC(=O)Nc1cc(OC)c(Cl)cc1OC,u,9%,-4%,-25%,-21%,11
Cc1oc(-c2ccc(Cl)cc2)nc1CN1CCCC(C(=O)NCCCN2CCOCC2)C1 (stereo unspecified),31%,23µM*,-78%,u,-2%,-4
CCc1ccc(C(=O)NNC(=O)CN2C(=O)NC(CC)(c3ccccc3)C2=O)cc1 (stereo unspecified),x,-6%,-2%,16%,x,-11
Cc1cc(NC(=O)NC2CC(=O)N(c3ccc4c(c3)OCCO4)C2)no1 (stereo unspecified),-11%,-1%,12%,-3%,-1%,3
SMILES,RORg inh,TDP1 cell noCPT,DT40 TDP1 CPT,ELG1 repair inh,VP16 counter,IL-1B inflam inh
Cc1nc2sc(C)c(C)n2c(=O)c1S(=O)(=O)N1CCN(c2ccccc2F)CC1,x,u,-28%,x,x,x
CCCC(C(=O)Nc1cc(S(=O)(=O)N2CCOCC2)ccc1OC)c1ccccc1 (stereo unspecified),-3%,5%,12%,9%,-17%,6
COc1cc(OC)c(OC)cc1CNCCCSc1nnnn1C,x,-9%,-2%,x,x,x
CN(CCC#N)C(=O)COC(=O)c1c2c(nc3ccccc13)/C(=C/c1ccco1)CC2,u,u,u,u,-2%,-58*
Cc1ccc(NC(=O)COc2ccc(-c3nnco3)cc2)cc1S(=O)(=O)N1CCOCC1,u,13µM*,u,18µM*,4%,-23
O=C1COc2ccccc2C(c2nc3ccccc3[nH]2)N1C1CC1 (stereo unspecified),x,-1%,-2%,x,x,6
COC(=O)Cc1ccc(NC(=S)NCCSc2ccc(C)cc2)cc1,u,u,u,0%,1%[10 µM],25
Nc1nc2ncccn2c1-c1ccc(F)c(F)c1,x,2%,-1%,x,x,-4
S=C(Nc1ccccc1)Nc1ccc(Cl)cc1Cl,u,u,18µM*,8%,-12%[0.365 µM],-1
Cc1ccc(C)c(NC(=O)CCCn2nc(C)c3sc4ccccc4c3c2=O)c1,x,-25%,-17%,x,x,x
O=C(Nc1ccccc1O)c1ccc(Cl)cc1,14%,23µM*,16µM*,u,-19%,114
COc1ccc([N+](=O)[O-])cc1/C=N/NC(=O)CNC(=O)c1cccc(F)c1,10µM*,u,-89%,-9%,u,47
O=C(OCc1cn(Cc2ccccc2)nn1)c1ccccc1,28%,-3%,-3%,30%,-6%,23
Oc1cc(Nc2ccncc2)cc2cccnc12,x,x,x,7%,x,x
CNc1nc(NCc2ccc(N(C)C)cc2)c2sccc2n1,x,16µM*,18µM*,x,x,29
CCC(=O)N1CCC1(C)C(=O)Nc1ccc(OC(F)F)cc1 (stereo unspecified),x,-8%,8%,x,x,13
CC(c1nccs1)N(C)C(=O)CCc1nnc(-c2ccc(-c3ccccc3)cc2)o1 (stereo unspecified),-5%,-85%,15µM*,-4%,-5%,u
CCC/C=C/c1ccc(CN2C(C(C)C)C(=O)N(Cc3cn(CCOCOC)nn3)CCS2(=O)=O)cc1 (stereo unspecified),x,u,u,x,x,9
